Type in all cases: functional
In experiment [1] the test system is Plasmodium falciparum. Put plainly: GSK_TCMDC: Inhibition of Plasmodium falciparum 3D7 in whole red blood cells, using parasite LDH activity as an index of growth. Test compounds present at 2uM.
The test system of experiment [2] is Plasmodium falciparum. Description: GSK_TCMDC: Inhibition of Plasmodium falciparum Dd2 in whole red blood cells, using parasite LDH activity as an index of growth. Test compounds present at 2uM.
In experiment [3] the test system is HepG2. Description: GSK_TCMDC: Percent inhibition of human HepG2 cell line. Test compounds present at 10uM.

Results on ten molecules are retold here after ChEMBL document CHEMBL1157539, “Thousands of chemical starting points for antimalarial lead identification” (Nature, 2010).

As for `Cc1nc(N/C(N)=N/C(=O)NC2CCCCC2)nc2ccccc12`, the figures for the Inhibition in experiment [1], in experiment [2] and in experiment [3] were 95%, 99% and 21%, respectively.
For the molecule `O=C(O)C(F)(F)F.c1cc(CN2CCN(CCN3CCOCC3)CC2)cc(-c2cccc(-c3nc4ccccc4[nH]3)c2)c1`, the Inhibition in experiment [1] was determined as 100%; in experiment [2], 100%; in experiment [3], 29%.
Turning to `Cc1cc(NCCC(=O)NCCOc2ccccc2)nc(Nc2ccccc2)n1.O=C(O)C(F)(F)F`, the Inhibition in experiment [1] is listed as 94%; in experiment [2], 55%; in experiment [3], 26%.
As for `COc1ccc(CC2(c3ccc(F)cc3)N=C(N)N(CCCc3cccnc3)C2=O)cc1.O=C(O)C(F)(F)F` (stereo not given), the Inhibition in experiment [1] is listed as 98%; in experiment [2] it was 97%; in experiment [3] it was 12%.
The matching figures for `CC(C)(C)c1ccc(NC(=O)c2ccc(CN3CCCN(Cc4ccc(F)cc4)CC3)cc2)cc1.O=C(O)C(F)(F)F`: 87%, 7% and 55%.
As for `O=C(/C=C/c1ccc(Cl)c(Cl)c1)NCCCCCN1CCC(NC(=O)c2ccc([N+](=O)[O-])cc2)CC1`, the results for the Inhibition in experiment [1], in experiment [2] and in experiment [3] were 100%, 6% and 36%, respectively.
In the case of `CCCCN1CCN(Cc2cccc(NC(=O)c3ccc(Cl)c(Cl)c3)c2)CC1.O=C(O)C(F)(F)F`, the Inhibition came out at 88% in experiment [1], 24% in experiment [2] and 21% in experiment [3].
Regarding `CC(=O)N1N=C(c2ccc(F)cc2)Sc2c1nc(-c1ccccc1)n2C(C)=O`, the results for the Inhibition in experiment [1], in experiment [2] and in experiment [3] were 99%, 67% and 0%, respectively.
For `O=C(NCCc1ccccc1)[C@H](Cc1ccccc1)Nc1ccnc(NCC2CCCCC2)n1.O=C(O)C(F)(F)F`, the Inhibition was determined as 86% in experiment [1], 53% in experiment [2] and 11% in experiment [3].
In the case of `O=C(CN1CCC2(CCC1=O)CC(=O)c1ccccc1O2)NCCN1CCOCC1` (stereo not given), the values for the Inhibition in experiment [1], in experiment [2] and in experiment [3] were 100%, 0% and 6%, respectively.

For orientation: Inhibition means how much of the control response was suppressed. A high value points to a strong effect.
